PubChem BioAssay (NCATS)
Results filed as inconclusive are left out. Calls of active or inactive are those of the source. Calls follow the shape of the dose curve; as a rule, active = well fitted inhibition curve with a large enough effect; inconclusive = small, poorly fitted or top-dose-only effect; inactive = flat fitted curve, though single readings scatter.

Legend:
Assay in all cases: qHTS profiling for inhibitors of Plasmodium falciparum proliferation (AID 504749); also: nearly all actives have a fitted effect of over 60% in size
Settings in all cases: P. falciparum in erythrocytes, SYBR Green DNA, 72 h; series mostly up to 28.7 µM
[1] = tested on: CP250
Method in brief: (§1)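 P. falciparum-infected erythrocytes (0.3% parasitemia, 2.5% hematocrit final) were exposed to compounds for 72 h at 37 C in 5% CO2, then lysed with SYBR Green buffer overnight at room temperature; parasite DNA fluorescence was normalized to artemisinin and DMSO controls.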

[2] = tested on: CP252
Method in brief: as §1

[3] = tested on: CP256
Method in brief: as §1

[4] = tested on: CP260
Method in brief: as §1

[5] = tested on: CP262
Method in brief: as §1

[6] = tested on: CP265
Method in brief: as §1

[7] = tested on: CP266
Method in brief: as §1

[8] = tested on: CP268
Method in brief: as §1

[9] = tested on: CP269
Method in brief: as §1

[10] = tested on: CP286
Method in brief: as §1

Measured: Potency
Potency is read from the fitted curve at half-maximal effect.

CCCCOc1ccc(OCCCN2CCOCC2)cc1
inactive: all assays above

COC1=CC(=O)C[C@@H](C)[C@]12Oc1c(Cl)c(OC)cc(OC)c1C2=O
inactive: all assays above

NCCc1ccn[nH]1
inactive: all assays above

Cc1cc(O)c(C(C)C)cc1Cl
inactive: all assays above

CCOc1ccc(NC(=O)CC(C)O)cc1 (stereo unspecified)
inactive: all assays above

CCN1CCC[C@H]1CNC(=O)c1c(OC)ccc(Br)c1OC
inactive: all assays above

CC1(C)CCC(NC(=O)[C@@H](N)CCC(=O)O)CC1
inactive: all assays above

CC[N+](CC)(CCNC(=O)C(=O)NCC[N+](CC)(CC)Cc1ccccc1Cl)Cc1ccccc1Cl
active: [1] 2.51 µM | [2] 4.47 µM | [3] 0.398 µM | [4] 1.58 µM | [5] 0.849 µM | [6] 0.562 µM | [7] 2.69 µM | [8] 7.57 µM | [9] 4.78 µM | [10] 0.891 µM

CCCCC1=NC2(CCCC2)C(=O)N1Cc1ccc(-c2ccccc2-c2nn[nH]n2)cc1
inactive: all assays above

CN(C(=O)CN(CCO)CC(=O)N(C)C(C)(C)Cc1ccccc1)C(C)(C)Cc1ccccc1
not listed: [8] | [10]
inactive: all other assays above

CCCCC(CC)CN=C(N)NC(N)=NCCCCCCN=C(N)NC(N)=NCC(CC)CCCC (stereo unspecified)
active: [1] 0.891 µM | [2] 1.26 µM | [3] 3.55 µM | [4] 1.12 µM | [5] 1.07 µM | [6] 3.55 µM | [8] 1.69 µM | [9] 1.51 µM | [10] 0.631 µM

Cc1c(F)c(N2CCNC(C)C2)cc2c1c(=O)c(C(=O)O)cn2C1CC1 (stereo unspecified)
not listed: [7]
inactive: all other assays above

O=C1c2ccccc2C(=O)C1c1ccccc1
not listed: [7]
inactive: all other assays above

COc1cc2c(cc1OC)C(C(C(=O)N(CCc1ccc(OC)c(OC)c1OC)CCc1ccc(OC)c(OC)c1OC)c1ccccc1)=NCC2 (stereo unspecified)
active: [1] 7.08 µM | [2] 5.01 µM | [3] 5.62 µM | [4] 3.55 µM | [5] 9.53 µM | [6] 7.94 µM | [8] 13.5 µM | [9] 6.75 µM | [10] 7.94 µM

C[C@H]1C[C@H]2[C@@H]3CCC4=CC(=O)C=C[C@]4(C)[C@@]3(Cl)[C@@H](O)C[C@]2(C)[C@@]1(O)C(=O)CO
inactive: all assays above

CCCCCCc1ccc(O)cc1O
not listed: [7]
inactive: all other assays above

N[C@H](Cc1c[nH]c2ccccc12)C(=O)O
inactive: all assays above

CC(C)COC(=O)c1ccc(N)cc1
not listed: [9]
inactive: all other assays above

CC(O)(P(=O)(O)O)P(=O)(O)O
not listed: [8]
inactive: all other assays above
